The list is not random: actives were taken first. Their share in the collection is about 4.7%.
TRHR PAM – allosteric enhancers of human TRH receptor; P34981; TRHR cells, fluo-8 calcium fluorescence, EC20 TRH enhancement; enhancement, % at 2 µM; hit rate 0.66% among 360,000; in the data active means enhancement above about 30%; further: 0% is about no effect
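Enhancer read-out: after compound pinning and an initial kinetic agonist-mode read, an EC20 of TRH (10 nM final) was injected and fluo-8 calcium signal (Ex 480/Em 530) followed at 1 s/cycle for 100 cycles in TRHR-expressing cells.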
D1 potentiator – human D1 dopamine receptor positive modulation; hit rate 0.036% among 360,000; HEK293 TREx D1 cells, calcium flux, dopamine EC20 potentiation; potentiation, % at 10 µM; in the data active means potentiation above about 30%; further: 0% is about no effect
Target sequence (P21728 whole entry, looked up): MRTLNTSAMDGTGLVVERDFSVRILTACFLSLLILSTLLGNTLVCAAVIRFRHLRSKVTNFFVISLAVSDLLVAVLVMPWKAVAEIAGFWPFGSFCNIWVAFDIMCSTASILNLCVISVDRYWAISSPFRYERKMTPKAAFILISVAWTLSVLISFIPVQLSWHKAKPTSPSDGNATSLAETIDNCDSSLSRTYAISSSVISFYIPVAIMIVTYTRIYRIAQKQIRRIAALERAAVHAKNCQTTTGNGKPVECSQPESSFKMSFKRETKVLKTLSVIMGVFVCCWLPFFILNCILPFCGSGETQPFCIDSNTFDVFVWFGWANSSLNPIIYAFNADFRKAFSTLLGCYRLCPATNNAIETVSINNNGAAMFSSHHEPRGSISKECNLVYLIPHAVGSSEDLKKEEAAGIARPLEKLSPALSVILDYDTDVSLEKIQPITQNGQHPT
D1 agonist – activates the human D1 dopamine receptor; P21728; activation, % at 2 µM; HEK293 T-REx D1 cells, calcium flux, agonist mode; AID 504660; hit rate 1% among 360,000; further: 0% is about no effect
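Tetracycline-induced HEK293 TREx D1 cells, force-coupled to calcium signalling, were dye-loaded with a no-wash calcium kit. Compound was pin-added after a 10 s baseline. Fluorescence was read kinetically at 1 cycle/s for 180 s, with calcium rises flagged as agonism.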
D1 antagonist – human D1 dopamine receptor antagonism; P21728; HEK293 TREx D1 cells, calcium flux, dopamine EC80; stronger effect = lower value; activity change, negative = inhibition, % at 10 µM; hit rate 3.2% among 360,000; in the data active means activity change below about -30%; further: on the % scale 0 is the no-effect control and ±100 the full control effect
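HEK293 T-REx cells expressing inducible, force-coupled D1 receptor; no-wash Ca dye, 30–90 min RT. Cmpd → 180 s read at 1 Hz → EC80 DA → 180 s read.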
TRHR ag – activates the human TRH receptor | TRHR cells, calcium flux fluo-8, FDSS agonist mode | activation, % at 2 µM | hit rate 0.18% among 360,000 | AID 493084; further: 0% is about no effect
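Agonist-mode FDSS calcium read (Ex 480/Em 530, 1 s cycles) in 1536-well TRHR cells with fluo-8 dye, after 10-cycle baseline and 23 nL compound addition; TRH at EC20 (10 nM final) added afterwards for the enhancer phase.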
Active calls of the source: *; . = no result given; ! = a repeat was not active. Unless noted, no stated cut-off is given here; in the data, active means activation above about 30%; inactive means the rest.

SMILES	TRHR PAM	D1 potentiator	D1 agonist	D1 antagonist	TRHR ag
CN(C)CCNC(=O)c1cc2c(s1)-c1ccccc1OC2	19.2	-8.2	121.8*	-53.5*	-0.1
NC(=O)C1CCN(C(=O)COc2ccc3ccccc3c2Br)CC1	-0.7	-6.8	3.2	-64.3*	0.6
Cc1ccc(NC(=O)c2cc(CN3CCOCC3)on2)cc1Cl	5.4	-5.2	8.9	-6.9	0.5
CC(=O)Nc1ccc(S(=O)(=O)N2CCN(C(=O)Cc3ccccc3)CC2)cc1	-4.0	-4.8	0.7	-13.5	0.1
CN(C)c1ccc(/C=N/NC(=O)c2ccc3c(c2)OCO3)cc1	2.1	-3.2	1.8	-30.1*	-0.2
Cc1ccccc1-n1cnc2cc(NCc3cccs3)ccc21	-5.0	-10.1	5.9	-37.4*	-0.6
COc1ccc(NC(=O)CN(C)C(=O)c2cccc3ccccc23)cc1	-0.2	-1.6	1.9	-6.1	0.1
CCCCN(C)CCNC(=O)c1cc2cc3ccc(OC)cc3nc2o1	-9.0	0.8	3.4	0.7	-0.4
CC(=O)N1CCCc2cc(S(=O)(=O)NCc3cccc(C)c3)ccc21	-0.5	-0.9	8.5	-23.6	0.2
C#CCNC(=O)C1=C[C@@H](c2ccc(Br)cc2)C[C@@H](OCc2ccc(CO)cc2)O1	-2.2	-4.3	-4.6	-30.8*	-0.2
Cc1cc2[nH]c(=S)[nH]c2cc1C	-2.8	1.9	1.9	-16.4	-0.1
CC1CCC2(CC1)NC(=O)N(CC(=O)N1CCN(c3ccccc3)CC1)C2=O (stereo unspecified)	2.6	.	2.2	0.2	-0.5
Cc1ccc(Nc2nc(C#N)nc(NC3CCCC3)n2)cc1	1.5	-6.0	13.1	4.8	0.7
Cc1ccc(N(CC2CO2)S(=O)(=O)c2ccccc2[N+](=O)[O-])cc1 (stereo unspecified)	-8.0	-4.6	0.0	-13.7	-0.5
Cc1cc(Nc2cccc(C(F)(F)F)c2)nc2ccc(NC(=O)c3cccnc3)cc12	12.3	-5.0	-1.3	-13.1	-0.7
Cc1cn2c(=O)cc(COC(=O)c3ccc(NC(=O)c4ccc(F)cc4)cc3)nc2s1	1.6	1.7	-1.0	6.0	0.2
CC(C)CN(C(=O)CSc1nnc(-c2ccco2)o1)c1c(N)n(Cc2ccccc2)c(=O)[nH]c1=O	12.4	-6.5	-0.4	-38.0*	-0.7
CC1CN(c2ccc(NS(=O)(=O)c3ccccc3)cc2C(=O)O)CC(C)O1 (stereo unspecified)	3.1	0.4	2.7	-2.5	0.3
CN(C)S(=O)(=O)c1ccc(NC(=O)CCCNC(=O)c2ccc(Cl)cc2)cc1	6.7	-8.7	1.2	-6.2	0.3
O=C(Cn1cnc2ccccc21)OCC(=O)N1CCCc2ccccc21	-0.6	-1.1	7.5	-60.6*	0.3
O=C(NCCc1ccccc1)c1sc2ncccc2c1-n1cccc1	-3.7	1.3	-0.3	5.9	0.2
COc1cccc2cc(C(=O)NCc3ccccn3)c(=O)oc12	-6.6	-2.7	0.0	-48.7*	-0.3
COc1ccc(OCC(=O)Nc2ccc(-c3nc4cc(C)c(C)cc4o3)cc2)cc1	1.0	0.7	-0.3	-30.5*	1.9
NC(=NCc1ccccc1)c1cccc([N+](=O)[O-])c1	5.0	-4.8	3.3	8.8	1.6
CC(=O)c1cccc(NC(=O)CCn2nc(C)c(S(=O)(=O)N3CCCCC3)c2C)c1	-3.7	-0.2	1.5	-5.4	-0.8
SMILES	TRHR PAM	D1 potentiator	D1 agonist	D1 antagonist	TRHR ag
Cc1cccc(NC(=O)CN2C(=O)COc3ccc(S(=O)(=O)N4CCC(C)CC4)cc32)c1C	-6.0	0.2	2.0	6.3	-0.5
CC(OC(=O)/C(C#N)=C/c1ccc(N(C)C)cc1)C(=O)NCc1ccco1 (stereo unspecified)	6.6	1.2	35.0*	-9.9	15.8
Cc1cc(C)c(S(=O)(=O)c2ccccc2F)c(=O)[nH]1	-2.6	-7.3	2.6	11.3	0.0
Cc1ccc(/C=C2\Oc3c(ccc(O)c3CN3CCN(C)CC3)C2=O)cc1	-1.5	3.6	40.0*	2.8	10.1
COc1ccc(Nc2nc(N3CCCCC3)c3ccccc3n2)cc1	-2.6	-15.5	8.1	-48.9*	-0.2
O=C(Nc1ccc2c(c1)OCO2)C1CCCCC1	0.4	0.4	4.6	3.0	-0.3
O=Nc1c(-c2c(O)[nH]c3cc(Br)ccc23)[nH]c2ccccc12	-9.4	-9.1	8.8	-56.7*	4.3
CN(C)CC/C=C1/c2ccccc2Sc2c(O)cc(Cl)cc21	5.9	-4.4	43.7*	-93.8*	0.1
COc1cc(Cl)c(C)cc1NC(=O)CC1Oc2ccccc2NC1=O (stereo unspecified)	3.5	-2.9	-0.7	0.8	-0.2
O=P(O)(CCc1ccccn1)CN1CCOCC1	3.0	-1.9	2.3	-6.1	0.4
O=[N+]([O-])c1ccc(NCc2ccccc2)nc1	-1.2	-10.6	4.1	-34.9*	-0.6
COc1ccc(S(=O)(=O)N2CCCCC2)cc1NC(=O)CCNC(=O)c1ccc(Br)cc1	1.6	-3.8	-0.1	-8.2	1.0
Cc1cccc(-c2cccc(NC(=O)C3CCCN(Cc4cccnc4)C3)c2)c1 (stereo unspecified)	3.7	-8.5	10.2	3.4	0.4
CCOC(=O)Cc1csc(NC(=O)/C=C/c2ccc(OC)cc2)n1	5.8	-2.5	5.1	4.3	-0.3
CC(=O)c1ccc(N2CCN(C(=O)Nc3ccc(C(C)C)cc3)CC2)cc1	-4.6	-3.9	4.9	-47.1*	-0.1
N#Cc1ccccc1NC(=S)NC(=O)C1CCC1	-0.5	-0.3	1.8	-3.4	-0.4
CN(C)CCNS(=O)(=O)c1ccc(N2CCN(c3ccc(F)cc3)CC2)c([N+](=O)[O-])c1	12.3	-8.0	59.0*	-49.4*	1.6
Cc1ccc(NC(=O)CSc2nc(=O)n(CCN3CCOCC3)c3c2CCC3)c(C)c1	3.4	3.4	-2.9	.	0.0
COc1ccc(CNC(=O)CN(c2ccccc2)S(=O)(=O)N(C)C)cc1	-16.8	-3.7	1.1	-32.2*!	-0.4
O=C(Cc1ccccc1)NCCc1cccc(Cl)c1	6.0	-8.1	27.3	-55.2*	-1.0
COc1ccc(C(=O)NCC(=O)OC(C(=O)Nc2cc(C(F)(F)F)ccc2Cl)c2ccccc2)cc1OC (stereo unspecified)	1.7	-0.8	5.2	-15.6	-1.5
CCOC(=O)CCSc1nc2c(c(C(F)(F)F)c1C#N)CCC2	-4.1	3.6	-1.0	-37.9*	-0.3
COc1cccc(NC(=O)CN(c2ccc([N+](=O)[O-])cc2)S(=O)(=O)c2ccccc2)c1	-4.5	-5.7	5.8	3.5	-1.0
Nc1cc[n+](CC(=O)Nc2ccccc2)cc1	1.9	-2.5	0.9	-6.4	0.2
